Assay results published in PubChem BioAssay (Tox21).
Results filed as inconclusive are left out. The source made the active and inactive calls. Unless noted, calls follow the shape of the full dose curve.

Experiments:
[1] = Nuclear factor erythroid 2-related factor 2/antioxidant responsive element (Nrf2/ARE) small molecule agonists: qHTS cell viability counter screen in human keratinocytes (AID 1919968; active = well fitted curve in the direction sought with a large enough effect in the repeat runs; an effect the other way counts as inactive or inconclusive; also: nearly all actives have a fitted effect of over 55% in size)
Method in brief: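 HaCaT ARE reporter line, 1,500 cells/well; 5 h settle, 37 C/5% CO2; cpd in DMSO pinned; 23 h exposure; CellTiter-Fluor, 1 h; fluorescence.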

[2] = Nuclear factor erythroid 2-related factor 2/antioxidant responsive element (Nrf2/ARE) small molecule agonists: luciferase reporter gene qHTS assay in human keratinocytes (AID 1919969); also: nearly all actives have a fitted effect of over 35% in size
[3] = target: Gonadotropin-releasing hormone receptor (Homo sapiens) (UniProt P30968); experiment: Human gonadotropin-releasing hormone receptor (GnRHR) small molecule agonists, calcium flux assay in GnRHR-HEK293 cells (AID 1920063); also: nearly all actives have a fitted effect of over 35% in size
Chain of Gonadotropin-releasing hormone receptor (Homo sapiens) (P30968 whole entry, looked up): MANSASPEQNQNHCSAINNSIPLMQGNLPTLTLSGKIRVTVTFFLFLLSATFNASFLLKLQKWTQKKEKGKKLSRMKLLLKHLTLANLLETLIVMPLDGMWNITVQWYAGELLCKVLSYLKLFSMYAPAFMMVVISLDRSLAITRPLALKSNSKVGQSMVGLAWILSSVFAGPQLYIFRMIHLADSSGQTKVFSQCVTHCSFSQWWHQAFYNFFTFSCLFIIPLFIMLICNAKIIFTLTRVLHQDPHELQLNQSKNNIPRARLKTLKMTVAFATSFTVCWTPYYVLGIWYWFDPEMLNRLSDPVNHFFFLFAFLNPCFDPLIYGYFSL
Method in brief: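 GnRHR-HEK293, 1500 cells/well, 18 h 37 C/5% CO2; Ca dye 1 h 37 C; cpd pinned (DMSO), agonist mode; kinetic FL 480/540, 3 min, 1 s reads; 15 conc, n=3.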

[4] = target: KiSS-1 receptor (Homo sapiens) (UniProt Q969F8); experiment: Human kisspeptin (KISS1R) small molecule agonists, calcium flux assay in KISS1R-HEK293 cells (AID 1920064; active = well fitted curve in the direction sought with a large enough effect in the repeat runs; an effect the other way counts as inactive or inconclusive)
Chain of KiSS-1 receptor (Homo sapiens) (Q969F8 whole entry, looked up): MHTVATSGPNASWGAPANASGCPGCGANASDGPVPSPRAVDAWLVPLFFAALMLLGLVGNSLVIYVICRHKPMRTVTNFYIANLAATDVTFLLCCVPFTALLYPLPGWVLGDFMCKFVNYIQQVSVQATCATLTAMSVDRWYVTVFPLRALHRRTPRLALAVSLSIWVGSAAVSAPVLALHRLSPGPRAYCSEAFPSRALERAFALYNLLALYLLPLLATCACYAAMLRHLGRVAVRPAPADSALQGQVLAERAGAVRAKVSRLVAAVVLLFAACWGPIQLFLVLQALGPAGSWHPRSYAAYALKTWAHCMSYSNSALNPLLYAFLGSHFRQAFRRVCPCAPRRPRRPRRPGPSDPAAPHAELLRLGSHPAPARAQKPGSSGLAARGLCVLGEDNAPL
Method in brief: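 Stable human KISS1R HEK293 line; 18 h plating, 37 C/5% CO2; calcium dye 1 h 37 C; compound pin transfer; kinetic fluorescence Ex/Em 480/540, 3 min.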

[5] = G protein-coupled receptor (GPCR) small molecule agonists, calcium flux assay: HEK293 wild type cell line counter screen (AID 1920065)
Method in brief: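 Kinetic fluorescence at Ex/Em 480/540, recorded every second over 3 min, served as the read-out after compound addition. Each compound was tested at 15 concentrations in triplicate on cells pre-loaded with calcium dye for 1 h.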

[6] = p53 small molecule agonists, cell-based qHTS assay with rat liver microsomes (AID 1963578)
Method in brief: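 p53RE-bla cells were exposed to compounds together with rat liver microsomes (0.5 mg/mL final) and NADPH (0.5 mg/mL final) for 16 h at 37 C, then read by LiveBLAzer beta-lactamase fluorescence after 2 h at room temperature.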

[7] = p53 small molecule agonists, cell-based qHTS assay with human liver microsomes: qHTS cell viability counter screen (AID 1963579); also: nearly all actives have a fitted effect of over 45% in size
Method in brief: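 p53RE-bla cells (4,000/well) were pre-incubated 5 h at 37 C, then given compounds in DMSO plus human liver microsomes (0.5 mg/mL final) and NADPH (0.5 mg/mL final) for 16 h at 37 C. Viability was read by CellTiter-Glo luminescence.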

[8] = p53 small molecule agonists, cell-based qHTS assay: qHTS cell viability counter screen (AID 1963581); also: nearly all actives have a fitted effect of over 45% in size
Method in brief: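 HCT-116 p53RE-bla cells, 4,000/well, plated 5 h before compound pin transfer; 16 h at 37 C; bla substrate 2 h RT; then CellTiter-Glo, 30 min RT, luminescence.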

[9] = p53 small molecule agonists, cell-based qHTS assay (AID 1963582; active = well fitted activation curve with a large enough effect in the signal ratio in the repeat runs, not every such curve was filed as active; the % refers to the signal ratio)
Method in brief: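 Reporter line: p53RE-bla. Pre-incubation 5 h, 37 C, 5% CO2; compound (DMSO, pin tool) 16 h, 37 C; B/G FRET substrate 2 h RT; fluorescence intensity read.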

[10] = target: 5-hydroxytryptamine receptor 2A (Homo sapiens) (UniProt P28223); experiment: 5-hydroxytryptamine receptor 2A (HTR2A) small molecule agonists, cell-based qHTS assay (AID 1963587); also: nearly all actives have a fitted effect of over 30% in size
Chain of 5-hydroxytryptamine receptor 2A (Homo sapiens) (P28223 whole entry, looked up): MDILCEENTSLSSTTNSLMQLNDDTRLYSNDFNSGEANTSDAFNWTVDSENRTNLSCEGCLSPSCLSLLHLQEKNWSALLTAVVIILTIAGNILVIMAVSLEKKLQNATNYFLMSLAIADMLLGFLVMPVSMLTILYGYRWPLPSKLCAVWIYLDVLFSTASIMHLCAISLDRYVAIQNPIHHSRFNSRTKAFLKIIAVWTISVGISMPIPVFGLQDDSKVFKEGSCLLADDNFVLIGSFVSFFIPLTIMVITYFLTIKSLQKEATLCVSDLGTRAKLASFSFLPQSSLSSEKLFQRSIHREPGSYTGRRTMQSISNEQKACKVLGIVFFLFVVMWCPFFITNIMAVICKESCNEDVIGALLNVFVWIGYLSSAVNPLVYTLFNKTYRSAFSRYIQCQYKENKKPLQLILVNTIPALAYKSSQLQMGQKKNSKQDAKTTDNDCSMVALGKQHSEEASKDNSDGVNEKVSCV
Method in brief: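 CHO cells stably expressing human HTR2A, plated 18 h, loaded with calcium dye 1 h at 37 C. Agonist mode: compounds added and intracellular calcium fluorescence recorded kinetically for 2 min at 1 sec intervals.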

[11] = target: Muscarinic acetylcholine receptor M1 (Homo sapiens) (UniProt P11229); experiment: Cholinergic receptor muscarinic 1 (CHRM1) small molecule antagonists, cell-based qHTS assay (AID 1963588); also: nearly all actives have a fitted effect of over 40% in size
Chain of Muscarinic acetylcholine receptor M1 (Homo sapiens) (P11229 whole entry, looked up): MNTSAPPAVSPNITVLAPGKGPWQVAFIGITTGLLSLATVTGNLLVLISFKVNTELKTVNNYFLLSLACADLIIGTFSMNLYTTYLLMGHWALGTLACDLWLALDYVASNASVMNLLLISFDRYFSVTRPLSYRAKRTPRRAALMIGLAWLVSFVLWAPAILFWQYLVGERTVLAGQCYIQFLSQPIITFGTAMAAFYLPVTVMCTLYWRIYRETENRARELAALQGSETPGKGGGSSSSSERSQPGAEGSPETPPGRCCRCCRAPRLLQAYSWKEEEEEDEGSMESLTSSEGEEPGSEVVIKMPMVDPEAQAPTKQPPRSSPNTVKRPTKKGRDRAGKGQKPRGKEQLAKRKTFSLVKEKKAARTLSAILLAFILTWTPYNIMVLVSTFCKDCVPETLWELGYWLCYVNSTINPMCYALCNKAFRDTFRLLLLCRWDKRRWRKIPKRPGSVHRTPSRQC
Method in brief: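 CHRM1-CHO calcium-flux assay, antagonist mode. Cells were seeded 18 h, dye-loaded 1 h at 37 C and given compound for 5 min at RT, then acetylcholine was added at 50nM. FDSS fluorescence was read 3 min; 15 concentrations, three runs.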

[12] = target: Muscarinic acetylcholine receptor M1 (Homo sapiens) (UniProt P11229); experiment: Cholinergic receptor muscarinic 1 (CHRM1) small molecule agonists, cell-based qHTS assay (AID 1963589); also: nearly all actives have a fitted effect of over 35% in size
Method in brief: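 Human M1 in stable CHO line; 18 h plating, 1 h dye load 37 C; cpd added (agonist mode); Ca2+ fluorescence kinetic read, 1 s intervals; 15 conc, 3 runs.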

[13] = cAMP Responsive Elements (CRE) small molecule antagonists, cell-based qHTS assay (AID 1963591; active = well fitted inhibition curve with a large enough effect in the signal ratio in the repeat runs, not every such curve was filed as active; the % refers to the signal ratio)
Method in brief: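 Beta-lactamase reporter read by FRET substrate (LiveBLAzer B/G) after 2 h at room temperature. CRE-bla HEK293T cells had received compound plus 0.25 uM (final) NKH477 for 3 h at 37 °C.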

[14] = target: Beta-2 adrenergic receptor (Homo sapiens) (UniProt P07550); experiment: Adrenergic beta2 receptor (ADRB2) small molecule antagonists, cell-based qHTS assay (AID 1963592); also: series mostly up to about 92 µM; nearly all actives have a fitted effect of over 50% in size
Chain of Beta-2 adrenergic receptor (Homo sapiens) (P07550 whole entry, looked up): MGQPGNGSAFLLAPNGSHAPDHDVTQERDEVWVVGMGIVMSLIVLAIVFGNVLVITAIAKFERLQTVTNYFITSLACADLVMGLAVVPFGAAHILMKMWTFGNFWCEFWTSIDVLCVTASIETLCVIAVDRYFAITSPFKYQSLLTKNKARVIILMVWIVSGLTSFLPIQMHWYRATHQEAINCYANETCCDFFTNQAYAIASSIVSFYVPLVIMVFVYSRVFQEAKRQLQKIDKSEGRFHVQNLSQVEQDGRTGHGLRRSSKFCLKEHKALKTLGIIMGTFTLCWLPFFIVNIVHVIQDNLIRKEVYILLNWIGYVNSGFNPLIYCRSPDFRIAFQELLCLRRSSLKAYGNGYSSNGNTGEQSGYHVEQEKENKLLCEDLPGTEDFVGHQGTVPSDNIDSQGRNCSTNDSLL
Method in brief: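 Cells (CHO, stable ADRB2 overexpression) incubated 18-20hr at 37C; compounds added from DMSO; agonist mix (1nM isoproterenol, 100uM IBMX, 25uM Ro-20-1724) added; 0.5hr RT; d2-cAMP and anti-cAMP-cryptate added; 1hr RT; 665/615 nm read.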

[15] = p53 small molecule agonists, cell-based qHTS assay with rat liver microsomes: qHTS cell viability counter screen (AID 1963580); also: nearly all actives have a fitted effect of over 45% in size
Method in brief: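 Viability is assessed in parallel with the p53 reporter read: HCT-116 p53RE-bla cells receive compounds plus rat microsomes and NADPH (0.5 mg/mL final apiece), incubate 16 h at 37 C, and then CellTiter-Glo luminescence is recorded.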

[16] = cAMP Responsive Elements (CRE) small molecule agonists, cell-based qHTS assay (AID 1963590)
Method in brief: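 HEK 293T CRE-bla, 2,000 cells/well, 18 h preincubation 37 C/5% CO2; cpds (DMSO) pinned, 3 h; LiveBLAzer B/G FRET substrate, 2 h RT.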

[17] = target: D(2) dopamine receptor (Homo sapiens) (UniProt P14416); experiment: Dopamine D2 receptor (DRD2) small molecule agonists, cell-based qHTS assay (AID 1963594); also: nearly all actives have a fitted effect of over 35% in size
Chain of D(2) dopamine receptor (Homo sapiens) (P14416 whole entry, looked up): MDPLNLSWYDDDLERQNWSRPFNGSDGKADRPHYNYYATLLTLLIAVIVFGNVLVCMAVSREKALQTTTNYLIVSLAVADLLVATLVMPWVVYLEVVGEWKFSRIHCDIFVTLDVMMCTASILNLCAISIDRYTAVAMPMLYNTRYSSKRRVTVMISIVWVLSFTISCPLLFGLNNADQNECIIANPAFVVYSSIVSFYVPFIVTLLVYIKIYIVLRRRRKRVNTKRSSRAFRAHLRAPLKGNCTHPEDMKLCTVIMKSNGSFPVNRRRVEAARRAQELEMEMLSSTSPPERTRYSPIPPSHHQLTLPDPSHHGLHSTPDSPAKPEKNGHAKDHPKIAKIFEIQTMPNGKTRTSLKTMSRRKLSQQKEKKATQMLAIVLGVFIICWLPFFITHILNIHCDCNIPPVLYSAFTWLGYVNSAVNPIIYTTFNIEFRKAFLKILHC
Method in brief: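 HEK293 cells stably expressing human DRD2, pre-treated with PDE inhibitor Ro20-1724 (0.1 mM final) and compound 10 min at room temperature, then stimulated with NKH477 (200nM […]) for 30 min. cAMP read by HTRF (665/620 nm).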

[18] = target: D(2) dopamine receptor (Homo sapiens) (UniProt P14416); experiment: Dopamine D2 receptor (DRD2) small molecule antagonists, cell-based qHTS assay (AID 1963595; active = well fitted inhibition curve with a large enough effect in the signal ratio in the repeat runs, with a control signal flat; the % refers to the signal ratio)
Method in brief: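 Human DRD2 antagonist qHTS measuring cAMP by HTRF. The cells are exposed to compound for 10 min, then to NKH477 (200 nM) and quinpirole (12 nM) for 30 min at RT, with Ro20-1724 (0.1 mM) present throughout.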

[19] = p53 small molecule agonists, cell-based qHTS assay with human liver microsomes (AID 1963577)
Method in brief: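 p53RE-bla reporter cells were pre-incubated 5 h at 37 C, then treated with compounds plus human liver microsomes (0.5 mg/mL final) and NADPH (0.5 mg/mL final) for 16 h at 37 C. Beta-lactamase activity was read by LiveBLAzer fluorescence after 2 h at room temperature.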

[20] = target: 5-hydroxytryptamine receptor 2A (Homo sapiens) (UniProt P28223); experiment: 5-hydroxytryptamine receptor 2A (HTR2A) small molecule antagonists, cell-based qHTS assay (AID 1963586); also: nearly all actives have a fitted effect of over 45% in size
Method in brief: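 Antagonist-mode intracellular calcium assay: DOI (4 nM) added after 5 min compound pre-incubation at room temperature to dye-loaded HTR2A-CHO cells. Fluorescence followed for 3 min, sampled every second.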
% is scaled to controls: 0 for no effect and ±100 for the full control effect.

CCCCCCCC/C=C\CCCCCCCC(=O)OC[C@@H](O)[C@H]1OC[C@H](O)[C@H]1O
inactive: Potency [1] | Potency [2] | Potency [3] | outcome [4] | outcome [5] | Potency [6] | Potency [7] | Potency [8] | Potency [9] | Potency [10] | Potency [11] | Potency [12] | Potency [13] | Potency [14]

CC(CCl)OC(C)CCl (centres undefined)
inactive: Potency [1] | Potency [2] | Potency [3] | outcome [4] | outcome [5] | Potency [6] | Potency [15] | Potency [9] | Potency [10] | Potency [11] | Potency [12] | Potency [16] | Potency [14] | Potency [17] | Potency [18]

COc1ccc(-c2cc(=O)c3c(O)cc(O[C@@H]4O[C@H](CO[C@@H]5O[C@@H](C)[C@H](O)[C@@H](O)[C@H]5O)[C@@H](O)[C@H](O)[C@H]4O)cc3o2)cc1O
inactive: Potency [1] | Potency [2] | Potency [3] | outcome [4] | outcome [5] | Potency [7] | Potency [15] | Potency [8] | Potency [9] | Potency [10] | Potency [11] | Potency [12] | Potency [13] | Potency [14] | Potency [17] | Potency [18]

CO[Si](C)(OC)c1ccccc1
inactive: Potency [1] | Potency [2] | Potency [3] | outcome [4] | Potency [19] | Potency [6] | Potency [7] | Potency [15] | Potency [8] | Potency [9] | Potency [20] | Potency [10] | Potency [11] | Potency [12] | Potency [16] | Potency [14] | Potency [17]

C[C@H](N)C(=O)N[C@@H](C)C(=O)NC1[C@H]2CN(c3nc4c(cc3F)c(=O)c(C(=O)O)cn4-c3ccc(F)cc3F)C[C@@H]12 (some centres undefined)
inactive: Potency [1] | Potency [2] | Potency [3] | outcome [4] | Potency [19] | Potency [6] | Potency [7] | Potency [15] | Potency [8] | Potency [9] | Potency [20] | Potency [10] | Potency [11] | Potency [12] | Potency [14] | Potency [17] | Potency [18]

Cc1c(Cl)cccc1[N+](=O)[O-]
inactive: Potency [1] | Potency [2] | Potency [3] | outcome [4] | Potency [19] | Potency [6] | Potency [7] | Potency [15] | Potency [8] | Potency [9] | Potency [20] | Potency [10] | Potency [11] | Potency [12] | Potency [16] | Potency [13] | Potency [17] | Potency [18]

C[C@@H](O)[C@H](N)C(=O)O
inactive: activity change, negative = cytotoxicity [1] 1.84% [at 19 µM] | activity, positive = activation [2] 1.15% [at 19 µM] | activity change [3] -1.37% [at 11.8 µM, active compounds read high] | activation [4] -0.197% [at 15.8 µM] | activation [19] 1.89% [at 13.5 µM] | activation [6] 3.27% [at 13.6 µM] | activity change, negative = cytotoxicity [7] 12.8% [at 13.5 µM] | activity change, negative = cytotoxicity [15] -1.12% [at 13.5 µM] | activity change, negative = cytotoxicity [8] 3.28% [at 13.5 µM] | activation [9] -0.75% [at 13.5 µM] | activity, negative = inhibition [11] -1.65% [at 12.6 µM] | activation [12] -0.0423% [at 15.8 µM] | activation [16] -0.0351% [at 19 µM] | activity change, negative = inhibition [13] 5.26% [at 18.9 µM] | activity change, negative = inhibition [14] 2.52% [at 19 µM] | activation [17] 17.6% [at 19 µM] | activity change, negative = inhibition [18] -2.84% [at 18.9 µM]
